# What was measured:
# Assay in all cases: SPOT peptide array binding signal intensity (averaged, normalized) (arbitrary units (background-subtracted, floor 0; scale differs between SH3 domains)); higher = stronger binding of the SH3 domain to the peptide
# [1] = biological target: AgAbp1
# Method in brief: (§1)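 E. coli BL21(DE3) was used to express GST-fused SH3 domains from four yeast species, which were then purified on glutathione Sepharose. These were incubated at 10 μg/ml in TBS-based blocking buffer overnight at 4°C on cellulose membranes carrying synthetic 15-mer peptides, in which cysteines were replaced by serines. Binding signal is the replicate average of normalized, background-subtracted spot intensity, in arbitrary units that differ between domains.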
# [2] = biological target: AgBbc1
# Method in brief: as §1
# [3] = biological target: AgBem1-D1
# Method in brief: as §1
# [4] = biological target: AgBzz1-D1
# Method in brief: as §1
# [5] = biological target: AgBzz1-D2
# Method in brief: as §1
# [6] = biological target: AgCyk3
# Method in brief: as §1
# [7] = biological target: AgFus1
# Method in brief: as §1
# [8] = biological target: AgHof1
# Method in brief: as §1
# [9] = biological target: AgHse1
# Method in brief: as §1
# [10] = biological target: AgLsb1
# Method in brief: as §1
# [11] = biological target: AgLsb4
# Method in brief: as §1
# [12] = biological target: AgMyo5
# Method in brief: as §1
# [13] = biological target: AgNbp2
# Method in brief: as §1
# [14] = biological target: AgRvs167
# Method in brief: as §1
# [15] = biological target: AgSho1
# Method in brief: as §1
# [16] = biological target: AgSla1-D1-D2
# Method in brief: as §1
# [17] = biological target: AgSla1-D3
# Method in brief: as §1
# [18] = biological target: CaAbp1-D1
# Method in brief: as §1
# [19] = biological target: CaAbp1-D2
# Method in brief: as §1
# [20] = biological target: CaBbc1
# Method in brief: as §1
# [21] = biological target: CaBem1-D1
# Method in brief: as §1
# [22] = biological target: CaBzz1-D1
# Method in brief: as §1
# [23] = biological target: CaBzz1-D2
# Method in brief: as §1
# [24] = biological target: CaCyk3
# Method in brief: as §1
# [25] = biological target: CaFus1
# Method in brief: as §1
# [26] = biological target: CaHof1
# Method in brief: as §1
# [27] = biological target: CaHse1
# Method in brief: as §1
# [28] = biological target: CaLsb1
# Method in brief: as §1
# [29] = biological target: CaLsb4
# Method in brief: as §1
# [30] = biological target: CaMyo5
# Method in brief: as §1
# [31] = biological target: CaNbp2
# Method in brief: as §1
# [32] = biological target: CaRvs167
# Method in brief: as §1
# [33] = biological target: CaRvs167-3
# Method in brief: as §1
# [34] = biological target: CaSho1
# Method in brief: as §1
# [35] = biological target: CaSla1-D1-D2
# Method in brief: as §1
# [36] = biological target: CaSla1-D3
# Method in brief: as §1
# [37] = biological target: ScAbp1
# Method in brief: as §1
# [38] = biological target: ScBbc1
# Method in brief: as §1
# [39] = biological target: ScBem1-D1
# Method in brief: as §1
# [40] = biological target: ScBzz1-D1
# Method in brief: as §1
# [41] = biological target: ScBzz1-D2
# Method in brief: as §1
# [42] = biological target: ScCyk3
# Method in brief: as §1
# [43] = biological target: ScFus1
# Method in brief: as §1
# [44] = biological target: ScHof1
# Method in brief: as §1
# [45] = biological target: ScHse1
# Method in brief: as §1
# [46] = biological target: ScLsb1
# Method in brief: as §1
# [47] = biological target: ScLsb2
# Method in brief: as §1
# [48] = biological target: ScLsb3
# Method in brief: as §1
# [49] = biological target: ScLsb4
# Method in brief: as §1
# [50] = biological target: ScMyo3
# Method in brief: as §1
# [51] = biological target: ScMyo5
# Method in brief: as §1
# [52] = biological target: ScNbp2
# Method in brief: as §1
# [53] = biological target: ScPex13
# Method in brief: as §1
# [54] = biological target: ScRvs167
# Method in brief: as §1
# [55] = biological target: ScSho1
# Method in brief: as §1
# [56] = biological target: ScSla1-D1-D2
# Method in brief: as §1
# [57] = biological target: ScSla1-D3
# Method in brief: as §1
# [58] = biological target: SpAbp1-D1
# Method in brief: as §1
# [59] = biological target: SpBbc1
# Method in brief: as §1
# [60] = biological target: SpBzz1-D1
# Method in brief: as §1
# [61] = biological target: SpBzz1-D2
# Method in brief: as §1
# [62] = biological target: SpCyk3
# Method in brief: as §1
# [63] = biological target: SpHof1
# Method in brief: as §1
# [64] = biological target: SpHof1-2
# Method in brief: as §1
# [65] = biological target: SpHof1-3
# Method in brief: as §1
# [66] = biological target: SpHse1
# Method in brief: as §1
# [67] = biological target: SpLsb1
# Method in brief: as §1
# [68] = biological target: SpLsb4
# Method in brief: as §1
# [69] = biological target: SpMyo1
# Method in brief: as §1
# [70] = biological target: SpNbp2
# Method in brief: as §1
# [71] = biological target: SpPex13
# Method in brief: as §1
# [72] = biological target: SpRvs167
# Method in brief: as §1
# [73] = biological target: SpSla1-D1-D2
# Method in brief: as §1
# [74] = biological target: SpSla1-D3
# Method in brief: as §1
binder,measurement,setting,value
RLSFFFPLDPAYIRN,SPOT peptide array binding signal intensity,[1],≤ 0
same,SPOT peptide array binding signal intensity,[2],2.25
same,SPOT peptide array binding signal intensity,[3],121
same,SPOT peptide array binding signal intensity,[4],27
same,SPOT peptide array binding signal intensity,[5],72.5
same,SPOT peptide array binding signal intensity,[6],7
same,SPOT peptide array binding signal intensity,[7],854
same,SPOT peptide array binding signal intensity,[8],34
same,SPOT peptide array binding signal intensity,[9],1180
same,SPOT peptide array binding signal intensity,[10],1.5
same,SPOT peptide array binding signal intensity,[11],152
same,SPOT peptide array binding signal intensity,[12],1.5
same,SPOT peptide array binding signal intensity,[13],34
same,SPOT peptide array binding signal intensity,[14],4
same,SPOT peptide array binding signal intensity,[15],50
same,SPOT peptide array binding signal intensity,[16],37
same,SPOT peptide array binding signal intensity,[17],8.5
same,SPOT peptide array binding signal intensity,[18],2
same,SPOT peptide array binding signal intensity,[19],≤ 0
same,SPOT peptide array binding signal intensity,[20],≤ 0
same,SPOT peptide array binding signal intensity,[21],24
same,SPOT peptide array binding signal intensity,[22],32.5
same,SPOT peptide array binding signal intensity,[23],43
same,SPOT peptide array binding signal intensity,[24],3
same,SPOT peptide array binding signal intensity,[25],2490
same,SPOT peptide array binding signal intensity,[26],0.5
same,SPOT peptide array binding signal intensity,[27],134
same,SPOT peptide array binding signal intensity,[28],1.5
same,SPOT peptide array binding signal intensity,[29],45.5
same,SPOT peptide array binding signal intensity,[30],187
same,SPOT peptide array binding signal intensity,[31],474
same,SPOT peptide array binding signal intensity,[32],57.8
same,SPOT peptide array binding signal intensity,[33],238
same,SPOT peptide array binding signal intensity,[34],1050
same,SPOT peptide array binding signal intensity,[35],≤ 0
same,SPOT peptide array binding signal intensity,[36],35.8
same,SPOT peptide array binding signal intensity,[37],2
same,SPOT peptide array binding signal intensity,[38],≤ 0
same,SPOT peptide array binding signal intensity,[39],17
same,SPOT peptide array binding signal intensity,[40],42
same,SPOT peptide array binding signal intensity,[41],79
same,SPOT peptide array binding signal intensity,[42],282
same,SPOT peptide array binding signal intensity,[43],627
same,SPOT peptide array binding signal intensity,[44],2
same,SPOT peptide array binding signal intensity,[45],1380
same,SPOT peptide array binding signal intensity,[46],0.5
same,SPOT peptide array binding signal intensity,[47],≤ 0
same,SPOT peptide array binding signal intensity,[48],48
same,SPOT peptide array binding signal intensity,[49],9
same,SPOT peptide array binding signal intensity,[50],9.5
same,SPOT peptide array binding signal intensity,[51],5
same,SPOT peptide array binding signal intensity,[52],84.5
same,SPOT peptide array binding signal intensity,[53],6.25
same,SPOT peptide array binding signal intensity,[54],7.67
same,SPOT peptide array binding signal intensity,[55],738
same,SPOT peptide array binding signal intensity,[56],13
same,SPOT peptide array binding signal intensity,[57],37.5
same,SPOT peptide array binding signal intensity,[58],1
same,SPOT peptide array binding signal intensity,[59],0.5
same,SPOT peptide array binding signal intensity,[60],121
same,SPOT peptide array binding signal intensity,[61],2
same,SPOT peptide array binding signal intensity,[62],24
same,SPOT peptide array binding signal intensity,[63],130
same,SPOT peptide array binding signal intensity,[64],45
same,SPOT peptide array binding signal intensity,[65],389
same,SPOT peptide array binding signal intensity,[66],1620
same,SPOT peptide array binding signal intensity,[67],≤ 0
same,SPOT peptide array binding signal intensity,[68],15
same,SPOT peptide array binding signal intensity,[69],17.8
same,SPOT peptide array binding signal intensity,[70],69.5
same,SPOT peptide array binding signal intensity,[71],23.5
same,SPOT peptide array binding signal intensity,[72],11.2
same,SPOT peptide array binding signal intensity,[73],6
same,SPOT peptide array binding signal intensity,[74],32
